The values that follow come from PubChem BioAssay (NCI).

Each structure is given as a SMILES string. About 79,000 compounds went through this panel and 15% of them were active in at least one assay; those are over-represented in the sample as a whole. Unmarked numbers belong to inactive results. Activity calls are given as the source filed them. No stated cut-off is given here; in the data, active means growth inhibition above about 70%; inactive means the rest. Where a SMILES comes first, the peptide text is derived from it. [ ]: non-standard residue; d: D form. The star is where a group is joined. Cbz = O=C(OCc1ccccc1)*; Nva = CCC[CH](N)C(=O)O

The nature of one assay: NCI Yeast Anticancer Drug Screen. Data for the sgs1 mgt1 strain (AID 161).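 Further: 0% = growth of cultures given vehicle only.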 To be noted: S. cerevisiae sgs1 mgt1 strain, at 50.0 µM, stronger effect = higher value. In short, it runs like this:
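Genetically altered yeast, compound exposure, growth inhibition relative to vehicle.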
On to `CCCNS(=O)(=O)c1ccccc1C(=O)NC1CCCCC1`, for which the growth inhibition was 4.05%.
The same measure, in the same setting: then `Nc1cc(Cl)c(F)cc1Cl`, with -3.6%.
`C[N+](C)(Cn1nc(Cl)c2ccc([N+](=O)[O-])cc21)Cn1nc(Cl)c2ccc([N+](=O)[O-])cc21`: the growth inhibition was 18.8%.
The same measure, in the same setting: then `CCOC(=O)c1cc(C)nc2c1c(=O)n(-c1ccccc1)c(=O)n2CCCCN1CCN(c2ccccc2)CC1`, with 4.8%; and `CC(=Nc1cccc2ccccc12)c1c(O)cc(C)oc1=O`, with 15.2%; and `COc1cc2ccccc2ccc1=O`, with -6.45%.
The same measure, in the same setting: next, `O=C(Cc1cc2ccccc2[nH]c1=O)Nc1ccccc1`: 6.75%; `N=C(N)S/C=C/C(=O)O`: -20.5%; `CCOC(=O)CCC(NC(=O)C(CCC(=O)OCC)NC(=O)OCc1ccccc1)C(=O)O` (stereo not given) (tested in a mixture with another compound) (Cbz-Glu(OEt)-Glu(OEt)-OH; configuration not given here): -11.2%.
Take `O=C1C(OCc2ccccc2)=C(OCc2ccccc2)C(=O)c2ccccc21`: the growth inhibition was 31.6%.
The same measure, in the same setting: next, `CN(C)Cc1ccccc1COC(=O)c1ccccc1`: 26.1%; `CCCCCCC1NN(C(C)=O)C(CCCCCC)NN1C(C)=O` (stereo not given): 7.65%; `NCCCC(=O)NCCCCCCCCCCNC(=O)CCCN`: 19%.
Same read-out and setting: next, `O=[N+]([O-])c1cccc(CC(=S)N2CCOCC2)c1`: -8.9%; `CNCCC(Oc1ccccc1OC)c1ccccc1` (stereo not given): -1.2%.
Regarding `NC1(C(=O)OCc2ccccc2)CCCC1`, the growth inhibition is -14.1%.
Same read-out and setting: next, `CC(C)N1C(=O)c2ccccc2C1=O`: 14.7%.
As to `O=C1c2ccccc2-c2ccc3c4ccc5c6c(ccc(c7ccc1c2c73)c64)-c1ccccc1C5=O`, the growth inhibition was 11.1%.
On the same count and under the same terms, next, `O=S1(=O)NC2CCC3NS(=O)(=O)NC4CCC(N1)N4S(=O)(=O)N23` (stereo not given): -4.1%; `CC(C)(C)n1c(=O)[nH]c(=O)n1C(C)(C)C`: -21.9%.
Same read-out and setting: next, `C[Si](C)(C)c1ccc2c(c1O)C(=O)c1ccccc1C2=O`: 31.9%.
On the same count and under the same terms, next, `CC(C)(Oc1ccc(/C=C/C(=O)c2ccc(Cl)cc2)cc1)C(=O)Nc1c(Cl)cccc1Cl`: 2.6%.
For `Cc1ccc(N=Nc2c(O)ccc3n[nH]nc23)cc1`, the growth inhibition is 31.9%.
Still for that read-out and setting: then `CC1(c2cccc(N)c2)OCCO1`, with 7.35%; and `Cc1cc(Br)c(NC(=O)c2c(-c3c(Cl)cccc3Cl)noc2C)c(Br)c1`, with -8.15%; and `COC(=O)/C(=C\C(=O)c1ccc(Br)cc1)NN=C(c1ccccc1)c1ccccc1`, with -3.3%.
On the same count and under the same terms, next, `O=C(Nc1ccc(N=C=S)cc1Cl)c1ccc2ccccc2c1O`: 6.75%; `O=C1CCCCCCCC(=O)Nc2ccc3nc4ccccc4c(c3c2)SCCCCCCCCCSc2c3ccccc3nc3ccc(cc23)N1`: -6.75%; `CCCC(NC(=O)OCc1ccccc1)C(=O)NC(Cc1ccc(O)cc1)C(=O)O` (stereo not given) (Cbz-[Nva]-Tyr-OH; configuration not given here): -4.2%.
On the same count and under the same terms, then `O=S(CCO)c1ccc(Cl)cc1` (stereo not given), with -21.2%; and `CC1(C)CSC(C)(C)C(=O)N1`, with -3.6%; and `CCOc1c(Cl)c(Cl)c(Cl)c(Cl)c1Cl`, with -6.7%.
In the case of `N#Cc1nc(Cc2ccccc2)oc1N`, the growth inhibition is -22%.
On the same count and under the same terms, then `Cc1nc(-n2nc(-c3ccccc3)cc2-c2ccccc2)sc1C(=O)/C=C/c1ccc(Cl)c(Cl)c1`, with 6.8%; and `COC(=O)c1c(O)ccc(O)c1C(=O)OC`, with -13.6%; and `COC(=O)c1cc([N+](=O)[O-])c(Br)s1`, with 99.6% (active).
On the same count and under the same terms, then `CCOC(=O)NC(C(=O)OCC)(N1CCN(c2cc3c(cc2F)c(=O)c(C(=O)O)cn3CC)CC1)C(F)(F)F` (stereo not given), with -11.1%; and `CCCCCCCCCSCCOC(=S)N(C)C`, with 79.2% (active).
Same read-out and setting: next, `CN(C)C(=O)NC(=S)N(C)C`: -9.85%; `CCC1(CC)CC(=O)NC1=O`: -40.5%.

The nature of the next assay: NCI Yeast Anticancer Drug Screen. Data for the cln2 rad14 strain (AID 165).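 Further: 0% = growth equal to vehicle treated cultures.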 The conditions noted are these: S. cerevisiae cln2 rad14 strain, at 50.0 µM, stronger effect = higher value. In short, it runs like this: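 The screen exposed genetically defined yeast (cln2 rad14) to test compounds and scored growth inhibition relative to vehicle-treated controls.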
As to `CCCNS(=O)(=O)c1ccccc1C(=O)NC1CCCCC1`, the growth inhibition is 10.8%.
In the case of `Nc1cc(Cl)c(F)cc1Cl`, the growth inhibition is -28.8%.
Still for that read-out and setting: next, `C[N+](C)(Cn1nc(Cl)c2ccc([N+](=O)[O-])cc21)Cn1nc(Cl)c2ccc([N+](=O)[O-])cc21`: 28.1%; `CCOC(=O)c1cc(C)nc2c1c(=O)n(-c1ccccc1)c(=O)n2CCCCN1CCN(c2ccccc2)CC1`: 3.25%; `CC(=Nc1cccc2ccccc12)c1c(O)cc(C)oc1=O`: 20.9%.
As for `COc1cc2ccccc2ccc1=O`, the growth inhibition is -3.55%.
The same measure, in the same setting: next, `O=C(Cc1cc2ccccc2[nH]c1=O)Nc1ccccc1`: -27%.
The same measure, in the same setting: next, `N=C(N)S/C=C/C(=O)O`: -4.65%; `CCOC(=O)CCC(NC(=O)C(CCC(=O)OCC)NC(=O)OCc1ccccc1)C(=O)O` (stereo not given) (tested in a mixture with another compound) (Cbz-Glu(OEt)-Glu(OEt)-OH; configuration not given here): -34.9%; `O=C1C(OCc2ccccc2)=C(OCc2ccccc2)C(=O)c2ccccc21`: 10.2%.
The same measure, in the same setting: next, `CN(C)Cc1ccccc1COC(=O)c1ccccc1`: 11.4%.
For `CCCCCCC1NN(C(C)=O)C(CCCCCC)NN1C(C)=O` (stereo not given), the growth inhibition is 49.1%.
On the same count and under the same terms, then `NCCCC(=O)NCCCCCCCCCCNC(=O)CCCN`, with 15.6%.
Same read-out and setting: next, `O=[N+]([O-])c1cccc(CC(=S)N2CCOCC2)c1`: -39.8%; `CNCCC(Oc1ccccc1OC)c1ccccc1` (stereo not given): 10.8%.
Consider `NC1(C(=O)OCc2ccccc2)CCCC1`, for which the growth inhibition is 1.9%.
Same read-out and setting: then `CC(C)N1C(=O)c2ccccc2C1=O`, with 19.8%.
With `O=C1c2ccccc2-c2ccc3c4ccc5c6c(ccc(c7ccc1c2c73)c64)-c1ccccc1C5=O`, the growth inhibition is -30.4%.
Still for that read-out and setting: next, `O=S1(=O)NC2CCC3NS(=O)(=O)NC4CCC(N1)N4S(=O)(=O)N23` (stereo not given): 6.6%; `CC(C)(C)n1c(=O)[nH]c(=O)n1C(C)(C)C`: 1.9%; `C[Si](C)(C)c1ccc2c(c1O)C(=O)c1ccccc1C2=O`: 53.6%.
The same measure, in the same setting: next, `CC(C)(Oc1ccc(/C=C/C(=O)c2ccc(Cl)cc2)cc1)C(=O)Nc1c(Cl)cccc1Cl`: 12.1%; `Cc1ccc(N=Nc2c(O)ccc3n[nH]nc23)cc1`: -46%; `CC1(c2cccc(N)c2)OCCO1`: -7.9%.
Turning to `Cc1cc(Br)c(NC(=O)c2c(-c3c(Cl)cccc3Cl)noc2C)c(Br)c1`, the growth inhibition was 4.9%.
The same measure, in the same setting: then `COC(=O)/C(=C\C(=O)c1ccc(Br)cc1)NN=C(c1ccccc1)c1ccccc1`, with 4.25%.
Regarding `O=C(Nc1ccc(N=C=S)cc1Cl)c1ccc2ccccc2c1O`, the growth inhibition was 12.6%.
As to `O=C1CCCCCCCC(=O)Nc2ccc3nc4ccccc4c(c3c2)SCCCCCCCCCSc2c3ccccc3nc3ccc(cc23)N1`, the growth inhibition is -13.2%.
On the same count and under the same terms, next, `CCCC(NC(=O)OCc1ccccc1)C(=O)NC(Cc1ccc(O)cc1)C(=O)O` (stereo not given) (Cbz-[Nva]-Tyr-OH; configuration not given here): 7%; `O=S(CCO)c1ccc(Cl)cc1` (stereo not given): -55.5%; `CC1(C)CSC(C)(C)C(=O)N1`: -6.85%.
On the same count and under the same terms, next, `CCOc1c(Cl)c(Cl)c(Cl)c(Cl)c1Cl`: 9.3%.
With `N#Cc1nc(Cc2ccccc2)oc1N`, the growth inhibition is 18.4%.
Turning to `Cc1nc(-n2nc(-c3ccccc3)cc2-c2ccccc2)sc1C(=O)/C=C/c1ccc(Cl)c(Cl)c1`, the growth inhibition is 21.1%.
Still for that read-out and setting: next, `COC(=O)c1c(O)ccc(O)c1C(=O)OC`: -16.6%.
In the case of `COC(=O)c1cc([N+](=O)[O-])c(Br)s1`, the growth inhibition is 99.5% (active).
Still for that read-out and setting: next, `CCOC(=O)NC(C(=O)OCC)(N1CCN(c2cc3c(cc2F)c(=O)c(C(=O)O)cn3CC)CC1)C(F)(F)F` (stereo not given): -24.4%; `CCCCCCCCCSCCOC(=S)N(C)C`: 2.7%.
Consider `CN(C)C(=O)NC(=S)N(C)C`, for which the growth inhibition was -13.2%.
On the same count and under the same terms, next, `CCC1(CC)CC(=O)NC1=O`: 1.5%.
